An excerpt weighted towards active compounds, which were near 9.2% of everything screened.
FLuc counter – qHTS profiling assay for firefly luciferase inhibitor/activator using purifed enzyme and Km concentrations of substrates (counterscreen for miR-21 project); Luciferin 4-monooxygenase (Photinus pyralis), P08659; AID 588342, 2011; 360,000 tested, 6.9% active; Potency, µM (top dose mostly 57.5 µM), hits mostly inhibitors; purified FLuc, Km substrates, luminescence inhibition; note: nearly all actives have a fitted effect of over 55% in size
Target sequence (P08659 whole entry, looked up): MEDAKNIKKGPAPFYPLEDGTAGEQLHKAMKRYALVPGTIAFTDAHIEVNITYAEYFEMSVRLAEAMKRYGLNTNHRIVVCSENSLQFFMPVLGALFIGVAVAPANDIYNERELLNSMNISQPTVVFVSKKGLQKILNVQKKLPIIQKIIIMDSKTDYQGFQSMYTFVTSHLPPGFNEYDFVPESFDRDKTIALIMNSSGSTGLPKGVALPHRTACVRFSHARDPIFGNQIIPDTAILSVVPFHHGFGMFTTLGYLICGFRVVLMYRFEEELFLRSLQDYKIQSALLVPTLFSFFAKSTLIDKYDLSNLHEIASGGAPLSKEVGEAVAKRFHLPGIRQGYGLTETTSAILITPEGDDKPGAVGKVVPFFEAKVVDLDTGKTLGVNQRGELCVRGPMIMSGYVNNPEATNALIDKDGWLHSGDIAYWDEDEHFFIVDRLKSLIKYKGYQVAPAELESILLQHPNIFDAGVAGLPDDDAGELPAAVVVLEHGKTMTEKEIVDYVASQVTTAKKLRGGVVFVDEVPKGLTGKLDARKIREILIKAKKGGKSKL
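Biochemical qHTS of compounds, final roughly 60 µM downward over six points, against 10 nM purified firefly luciferase using Km concentrations of substrates (10 uM D-luciferin, 10 uM ATP) in Tris acetate pH 7.5 buffer; luminescence output.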
SMN2 splice up – qHTS Assay for Enhancers of SMN2 Splice Variant Expression; HEK293 SMN2-luciferase splicing reporter, luminescence, 30-36 h; Potency, µM (highest dose often 46.1 µM), most hits filed as activators; 210,000 tested, 2.8% active; note: nearly all actives have a fitted effect of over 55% in size
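qHTS luciferase splicing reporter: luminescence rises when SMN2 exon 7 is included in transfected HEK293 cells. Compound exposure lasted 30-36 h at 37C, with 4.5 mM final sodium butyrate as control, followed by a ONE-Glo read.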
NPC1 prom act – qHTS Assay for NPC1 Promoter Activators; Huh7 NPC1 promoter luciferase reporter, 24 h; Potency, µM (top dose mostly 9.22 µM), usual class: activators; 320,000 tested, 2.4% active; AID 485313, 2010; note: nearly all actives have a fitted effect of over 60% in size
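Stably transfected Huh7 (NPC1 promoter→luciferase), 1500 cells/well in Opti-MEM + 10% FBS, 2 h settle, then compound 24 h at 37 °C. Luminescence after 10 min with Amplite reagent.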
ELG1 repair inh – qHTS screen for small molecules that inhibit ELG1-dependent DNA repair in human embryonic kidney (HEK293T) cells expressing luciferase-tagged ELG1. HEK293T ELG1-luciferase reporter, luminescence, 16 h; DNA damage induced by 5-fluorouridine. Potency, µM (top dose mostly 46.1 µM), hits mostly inhibitors. 330,000 tested, 2.3% active; note: nearly all actives have a fitted effect of over 55% in size
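Step one: seed 2,000 cells per well. Step two: pin-transfer compound or DMSO alongside 5-fluorouridine. Step three: incubate 16 hr, 37 °C, 5% CO2. Step four: add ONE-Glo, wait 30 min, read luminescence.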
Rab9 promoter act – qHTS Assay for Rab9 Promoter Activators; Huh7 Rab9 promoter-luciferase reporter, luminescence, 24 h; Potency, µM (top dose mostly 9.22 µM), hits mostly activators; 320,000 tested, 2.8% active; AID 485297, 2010; note: nearly all actives have a fitted effect of over 60% in size
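Luciferase signal after 10 min detection reagent at ambient indicates Rab9 promoter upregulation; stably transfected Huh7 cells were treated 24 h with compound in DMSO at 37 °C, 5% CO2.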
ELG1 genotox – qHTS screen for small molecules that induce genotoxicity in human embryonic kidney (HEK293T) cells expressing luciferase-tagged ELG1; HEK293T ELG1-luciferase reporter, luminescence, 16 h; Potency, µM (doses to about 46 µM), most hits filed as activators; 330,000 tested, 1.3% active; note: nearly all actives have a fitted effect of over 60% in size
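Quantitative HTS format in 1536-well plates. HEK293T ELG1-luciferase reporter cells receive test compound and are incubated 16 hr at 37 °C, 5% CO2; ONE-Glo added, 30 min room temperature, then luminescence read.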
Hits are given with their value; . = inactive; ? = inconclusive; / = no result shown; [ ] = another dose, or the depositor's remark. Calls come from the whole dose curve; as a rule, active = well fitted curve in the direction sought with a large enough effect; inconclusive = small, poorly fitted or top-dose-only effect, or another doubt; inactive = no such curve, though single readings can be large; an effect the other way counts as inactive or inconclusive.

SMILES | FLuc counter | SMN2 splice up | NPC1 prom act | ELG1 repair inh | Rab9 promoter act | ELG1 genotox
COC(=O)CNC(=O)Nc1cc(C(=O)NCc2ccc(C)cc2)ccc1N1CCCC1 | . | / | / | / | / | /
COc1ccccc1NC(=O)CN1C(=O)CC(c2ccc(C)c(C)c2)=Nc2ccccc21 | 13.5µM | / | / | / | / | /
O=C(CN1C(=O)NC2(CCCC2)C1=O)NNC(=O)c1ccc(Cl)cc1 | . | / | . | . | . | .
COc1ccc(CCn2c(=O)c3cccnc3n(Cc3cccc([N+](=O)[O-])c3)c2=O)cc1OC | . | . | . | . | . | .
O=C(Nc1ccc(NC(=O)C2CC2)cn1)c1ccccc1 | 2.7µM | / | 0.32µM | ? | 0.35µM | ?
O=c1cc(Cl)[nH]c(=O)n1CCNc1ncc(C(F)(F)F)cc1Cl | 13µM | ? | ? | ? | 3.2µM | .
Cn1c(=O)c2c(nc(N3CCN(Cc4ccccc4)CC3)n2CCSc2ncccn2)n(C)c1=O | . | . | . | 5.17µM | . | .
O=C(/C=C\Nc1ccccn1)c1ccc(Cl)cc1 | 0.19µM | 1µM | 0.28µM | ? | 0.1µM | ?
Fc1ccc2nc(C3CCN(Cc4nc(CC5CC5)no4)CC3)[nH]c2c1 | . | / | . | ? | . | .
O=C(O)CCC(=O)Nc1ccccc1C(=O)NCCc1ccccc1 | 19µM | ? | ? | ? | ? | ?
CCc1ccc2oc(C(=O)Nc3nonc3C)c(C)c2c1 | 2.1µM | / | 0.32µM | ? | 0.63µM | 3.3µM
CCn1c(NC(=S)Nc2ccccc2)nc2ccccc21 | 3.4µM | . | ? | ? | ? | .
Cn1ncc(SCc2ccccc2)c(Cl)c1=O | . | / | . | 8.2µM | . | .
Cc1ccc(C(=O)c2oc3ccccc3c2N)cc1 | 17µM | 13µM | ? | ? | ? | ?
O=C(NCCN1CCOCC1)c1cc(-c2ccccc2)on1 | . | . | . | ? | . | 18.4µM
O=C(Nc1ccc(SC(F)F)cc1)c1cc(-c2cccs2)on1 | . | / | / | / | / | /
CCOC(=O)c1c(-c2ccccc2)csc1NC(=O)c1cc(S(=O)(=O)N2CCOCC2)ccc1C | . | . | . | 10.3µM | . | .
O=C(NCc1ccncc1)C(=O)Nc1nc(C23CC4CC(CC(C4)C2)C3)cs1 | . | . | . | 18.4µM | . | .
COC(=O)CNC(=O)CCc1nnc(C2(c3ccc(Cl)cc3)CCC2)o1 | ? | / | . | ? | . | ?
CCCc1cc(C(=O)N(C2CCCCC2)C2CCCCC2)no1 | . | . | . | . | . | .
CCOC(=O)CCS(=O)(=O)c1nc(-c2ccccc2)cc(C(F)(F)F)n1 | . | ? | . | ? | . | .
O=C(O)CSc1ccc2ccccc2n1 | . | . | . | . | . | .
c1nnc(-c2ccc3c(c2)OCO3)o1 | . | . | . | . | . | .
Cc1ccc(-c2noc(C3CCN(S(=O)(=O)c4ccc5c(c4)OCCO5)CC3)n2)o1 | . | . | . | 23µM | . | .
COc1ccccc1N1CCN(/N=C/c2ccccc2C(=O)O)CC1 | 19µM | / | . | . | . | .
SMILES | FLuc counter | SMN2 splice up | NPC1 prom act | ELG1 repair inh | Rab9 promoter act | ELG1 genotox
Cc1sc2ncnc(N3CCN(c4ncccn4)CC3)c2c1C | . | . | . | . | . | .
CCOC(=O)C(=Cc1ccc(OCc2ccc([N+](=O)[O-])cc2)c(OC)c1)C(=O)OCC | 15µM | . | . | 18µM | . | .
Cc1ccccc1NC(=O)Cn1cnc2c(oc3nc4c(cc32)CCCC4)c1=O | . | / | . | . | . | .
CC1CCCCN1Cc1c(O)ccc2c(=O)c(-c3ccccc3Cl)c(C(F)(F)F)oc12 (centres undefined) | . | . | / | / | / | /
C1=C(c2ccc(-c3ccccc3)cc2)Nc2ncnn2C1c1ccco1 (centres undefined) | 21µM | . | 2.8µM | ? | 3.2µM | .
C=CCc1c(C)nc(-c2ccccc2)nc1N/N=C(\C)c1ccccc1 | 17µM | . | . | ? | . | .
O=C(NCCNC(=O)c1ccco1)c1ccc(Cl)c(Cl)c1 | . | / | . | ? | . | .
C/C(=N\Nc1nc2c(s1)CCCC2)c1ccc(Cl)cc1 | 19µM | . | . | ? | . | ?
Cc1nc(N2CCOCC2)c2nc(-c3ccccc3)n(CCCN(C)C)c2n1 | / | . | / | / | / | /
O=CNn1cnc2c(oc3nc(-c4ccccc4)cc(-c4ccco4)c32)c1=O | . | . | . | . | . | .
O=C(NC(=S)Nc1ccc(N2CCCCC2)c(Cl)c1)c1ccc2c(c1)OCCO2 | ? | . | . | . | . | .
O=C1c2ccccc2CN2C(=O)c3ccccc3CN12 | . | / | . | . | . | .
COc1ccc(C2c3c(-c4ccccc4)n[nH]c3C(=O)N2c2ccc(C(=O)O)cc2)cc1 (centres undefined) | 17µM | / | . | . | . | .
COc1ccccc1C(=O)C1CCCN(C(=O)c2ccccc2Cl)C1 (centres undefined) | . | / | . | . | . | .
Cc1nc2cc(NC(=O)Nc3ccccc3Cl)ccc2n1C | 0.38µM | / | 0.089µM | ? | 0.89µM | 0.92µM
COc1ccc2nc(N3CCCCC3)c(C#N)cc2c1 | 3.8µM | . | . | ? | 3.2µM | ?
Cc1cc(C(=O)NNC(=O)c2cccc(Cl)c2)no1 | . | / | . | . | . | .
CCCN(CCC)C(=O)Cn1c(=O)n(CCCCCC(=O)Nc2ccccc2)c(=O)c2sccc21 | . | . | . | . | . | .
CCOc1ccc(CNS(=O)(=O)c2cc3c(cc2C)NC(=O)CO3)cc1OC | . | / | / | / | / | /
Cc1ccccc1Nc1c(-c2ccc(N3CCOCC3)cc2)nc2ncccn12 | 10.7µM | . | . | . | . | .
N#CC1=C(N)OC2=C(C(=O)CCC2)C1c1cc2c(cc1Br)OCO2 (centres undefined) | . | / | . | . | . | .
Cc1cccc(NC(=O)[C@@H]2CCCN2C(=O)OC(C)(C)C)c1 | . | / | . | . | . | .
Cc1nc(C)c(C(=O)N/N=C/c2c[nH]c3ccccc23)s1 | ? | . | . | ? | . | .
Cc1ccc(NC(=O)c2cc3c(=O)oc4ccccc4c3s2)nc1 | . | . | . | . | . | .
COc1ccc(C(=O)N2CCN(Cc3ccc4c(c3)OCO4)CC2)cc1[N+](=O)[O-] | . | . | . | ? | . | .
CC(C)(C)c1ccc(C(=O)Nc2ccccc2C(=O)NCCN2CCOCC2)cc1 | 5.4µM | / | . | ? | . | .
O=C(Cn1cc(SCc2ccc(Cl)cc2)c2ccccc21)N1CCOCC1 | 23.9µM | ? | . | ? | . | .
Cc1cc(C(=O)Nc2nnc(C3CCCCC3)s2)no1 | ? | . | / | / | / | /

Source: PubChem (National Center for Advancing Translational Sciences (NCATS))
